Results filed as inconclusive are left out. Activity calls are given as the source filed them. Calls come from the whole dose curve; as a rule, active = well fitted curve in the direction sought with a large enough effect; inconclusive = small, poorly fitted or top-dose-only effect, or another doubt; inactive = no such curve, though single readings can be large; an effect the other way counts as inactive or inconclusive.
What was measured:
[1] = MultiTox-Fluor Cytotoxicity Assay - LYMP1-001 - Dead Cells (AID 946); details: LYMP1-001 lymphoblastoid cells, dead-cell protease fluorescence; series mostly up to 92.2 µM
Summary of the method: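 In this qHTS, 15 uM tetraoctylammonium bromide defined 100% and DMSO defined basal activity. Lymphoblastoid cells (LYMP1-001, 2500 per well) received compound for 16 hr at 37 C before a fluorogenic dead-cell substrate readout at 485/520 nm.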

[2] = MultiTox-Fluor Cytotoxicity Assay - LYMP1-001 - Live Cells (AID 947); details: LYMP1-001 lymphoblastoid cells, live-cell protease fluorescence viability; series mostly up to 92.2 µM
[3] = Cell Viability - LYMP1-002 - Assay at 16 hr (AID 948); details: LYMP1-002 lymphoblastoid cell viability; series mostly up to 92.2 µM
Summary of the method: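 ATP luminescence (CellTiter-Glo) was measured after 16 hr compound exposure at 37 C of 2500 lymphoblastoid LYMP1-002 cells per well. Concentration-response curves were fitted with the Hill equation to give AC50.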

[4] = MultiTox-Fluor Cytotoxicity Assay - LYMP1-002 - Live Cells (AID 955); details: LYMP1-002 lymphoblastoid live-cell protease fluorescence viability; series mostly up to 46.1 µM;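 note: cells exposed to compound for 16 hours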
Summary of the method: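 Human lymphoblastoid LYMP1-002 cells, 2500/well, treated 16 h at 37 C in complete medium. Live-cell protease activity via GF-AFC fluorescence (Ex/Em 405/510) after 60 min reagent incubation; AC50 from Hill fits.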

[5] = MultiTox-Fluor Cytotoxicity Assay - LYMP1-002 - Dead Cells (AID 960); details: LYMP1-002 lymphoblastoid cells, dead-cell protease fluorescence; series mostly up to 46.1 µM;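 note: cells exposed to compound for 16 h at 37 °C; nearly all actives have a fitted effect of over 60% in size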
Summary of the method: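 Human lymphoblastoid LYMP1-002 cells, 2500/well, treated 16 h at 37 C; dead-cell protease cleavage of bis-AAF-R110 read by fluorescence (485/520); normalized to DMSO and 15 uM tetraoctylammonium bromide; AC50 from Hill fit.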

[6] = MultiTox-Fluor Cytotoxicity Assay - LYMP1-003 - Dead Cells (AID 961); details: LYMP1-003 lymphoblastoid cells, dead-cell protease fluorescence; series mostly up to 92.2 µM;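 note: cells exposed to compound for 16 h at 37 °C; nearly all actives have a fitted effect of over 70% in size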
Summary of the method: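 Acute toxicity is scored as increased dead-cell protease activity in human lymphoblastoid LYMP1-003 cells after 16 h compound exposure in complete culture medium. Activity is normalized to DMSO basal and 15 uM tetraoctylammonium bromide as full response.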

[7] = MultiTox-Fluor Cytotoxicity Assay - LYMP1-003 - Live Cells (AID 962); details: LYMP1-003 lymphoblastoid cells, MultiTox-Fluor live-cell protease fluorescence; series mostly up to 92.2 µM;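 note: cells exposed to compound for 16 hours at 37 °C; cytotoxic hits lower the live-cell protease signal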
Summary of the method: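 LYMP1-003 lymphoblastoid cells, 2500/well in complete medium, treated 16 h at 37 C; live-cell protease cleavage of GF-AFC read by fluorescence (Ex/Em 405/510) after 60 min reagent; AC50 from Hill fits of concentration-response.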

[8] = Cell Viability - LYMP1-003 - Assay at 24 hr (AID 963); details: LYMP1-003 lymphoblastoid cell viability; series mostly up to 92.2 µM
Summary of the method: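 Human lymphoblastoid LYMP1-003 cells, 2500/well, treated 24 h at 37 C in complete medium. Viability read as intracellular ATP by CellTiter-Glo luminescence after 30 min at room temperature; AC50 from Hill-equation fits of qHTS concentration-response.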

[9] = Cell Viability - LYMP1-003 - Assay at 40 hr (AID 964); details: LYMP1-003 lymphoblastoid viability; series mostly up to 92.2 µM; note: nearly all actives have a fitted effect of over 60% in size
Summary of the method: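 LYMP1-003 human lymphoblastoid cells, 2500/well, preincubated 5 h at 37 C, then treated with compound for 40 h at 37 C. Intracellular ATP read by CellTiter-Glo luminescence after 30 min at room temperature; AC50 from Hill-equation fits.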

[10] = Cell Viability - LYMP2-003 (AID 965); details: LYMP2-003 lymphoblastoid cell viability; series mostly up to 92.2 µM;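 note: cells exposed to compounds for 24 h before reading; nearly all actives have a fitted effect of over 50% in size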
Summary of the method: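 CellTiter-Glo luminescence quantified ATP loss after 24 h compound treatment of LYMP2-003 lymphoblastoid cells at 37 C. Titration series were fitted with the standard Hill equation to give AC50.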

[11] = Cell Viability - LYMP2-004 (AID 966); details: LYMP2-004 lymphoblastoid cell viability, qHTS; series mostly up to 92.2 µM; note: nearly all actives have a fitted effect of over 65% in size
Summary of the method: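 Lymphoblastoid LYMP2-004 cells, 2500 per well, were preincubated for 5 hr and then treated with compound for 24 h at 37 C in complete medium. Viability was read as cellular ATP by CellTiter-Glo luminescence, and AC50 values were taken from Hill fits to concentration-response data.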

[12] = Cell Viability - LYMP2-005 (AID 967); details: LYMP2-005 lymphoblastoid cell viability; series mostly up to 92.2 µM
Summary of the method: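 LYMP2-005 human lymphoblastoid cells (2500/well) were treated with compounds for 24 h at 37 C. Intracellular ATP was then measured by CellTiter-Glo luminescence after 30 min at room temperature. AC50 values came from Hill-equation fits of qHTS concentration-response data.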

[13] = Cell Viability - LYMP2-009 (AID 968); details: LYMP2-009 lymphoblastoid cell viability; series mostly up to 92.2 µM; note: nearly all actives have a fitted effect of over 55% in size
[14] = Cell Viability - LYMP2-011 (AID 969); details: LYMP2-011 lymphoblastoid cells viability; series mostly up to 92.2 µM; note: nearly all actives have a fitted effect of over 60% in size
Summary of the method: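 2500 cells/well in complete medium, compound-treated 24 h at 37 C. Viability read as intracellular ATP by CellTiter-Glo luminescence after 30 min at room temperature. AC50 from Hill fits of qHTS concentration-response data.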

[15] = Cell Viability - LYMP2-013 (AID 970); details: LYMP2-013 lymphoblastoid cells viability; series mostly up to 92.2 µM; note: nearly all actives have a fitted effect of over 55% in size
Summary of the method: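 Human lymphoblastoid LYMP2-013 cells, 2500/well, treated 24 h at 37 C in complete medium; viability as intracellular ATP by CellTiter-Glo luminescence after 30 min. AC50 from Hill fits of qHTS concentration-response.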

[16] = Cell Viability - LYMP2-015 (AID 971); details: LYMP2-015 lymphoblastoid cell viability; series mostly up to 92.2 µM; note: nearly all actives have a fitted effect of over 55% in size
Summary of the method: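 LYMP2-015 human lymphoblastoid cells (2500/well) in complete medium, compound-treated 24 h at 37 C; viability read as cellular ATP by CellTiter-Glo luminescence after 30 min at room temperature. AC50 from Hill-equation fits of qHTS concentration-response data.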

[17] = Cell Viability - LYMP2-017 (AID 972); details: LYMP2-017 lymphoblastoid cell viability; series mostly up to 92.2 µM; note: nearly all actives have a fitted effect of over 55% in size
Summary of the method: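 LYMP2-017 human lymphoblastoid cells (2500/well) settled 5 hr at 37 C, then exposed to compound 24 hr at 37 C in complete medium. Viability taken as intracellular ATP by CellTiter-Glo luminescence after 30 min at RT; AC50 from Hill fits.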

[18] = Cell Viability - LYMP2-019 (AID 973); details: LYMP2-019 lymphoblastoid cell line viability; series mostly up to 92.2 µM; note: nearly all actives have a fitted effect of over 55% in size
Summary of the method: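 Human lymphoblastoid LYMP2-019 cells (2500/well) preincubated 5 h at 37 C, then treated 24 h at 37 C in complete medium. Viability by CellTiter-Glo ATP luminescence after 30 min at room temperature; AC50 from Hill fits.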

[19] = Cell Viability - LYMP2-021 (AID 974); details: LYMP2-021 lymphoblastoid cells viability; series mostly up to 92.2 µM
Summary of the method: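 Human lymphoblastoid LYMP2-021 cells, 2500/well in complete medium, treated 24 hours at 37 C. Intracellular ATP by CellTiter-Glo luminescence (30 min, RT); AC50 from Hill fits of concentration-response.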

[20] = Cell Viability - LYMP2-023 (AID 975); details: LYMP2-023 lymphoblastoid cell viability; series mostly up to 92.2 µM
Summary of the method: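 LYMP2-023 human lymphoblastoid cells, 2500/well, preincubated 5 hr at 37 C, then compound-treated 24 hr at 37 C in complete medium. CellTiter-Glo luminescence (ATP) after 30 min at room temperature; AC50 from Hill-equation fits; tetraoctylammonium bromide positive control.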

Measured: outcome

CC1=CC(=O)CC(C)(C)C1(O)/C=C/C(C)=C\C(=O)O (stereo not given)
inactive: all assays above

Source: PubChem BioAssay (NCATS)
